# Measurements taken from PubChem BioAssay AID1259422 (The Scripps Research Institute Molecular Screening Center, 2018).
# The campaign covered roughly 640,000 compounds. About 9,300 (1.5%) were called active. Rule as the data show it: active = inhibition above about 32%; inactive = the rest. This excerpt belongs to a sample that is enriched for actives.
# Assay: TEAD-YAP interaction inhibition, primary screen, TEAD-YAP interaction inhibitor project, luminescence, HEK-TIYL cells (AID 1259422);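 also: 0% = median of test compound wells and 100% = reference inhibitor wells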
# Conditions: TEAD-Gal4/YAP UAS-luciferase luminescence, at 9.12 µM, active compounds read high
row,Structure (SMILES),inhibition
1,O=C1CN(c2ccccc2F)C(=O)CN1/N=C/c1ccccc1Cl,-10.8% (inactive)
2,C=CCN1C(=O)S/C(=C/c2ccccc2F)C1=O,-54.7% (inactive)
3,COc1ccc(OC)c(C2/C(=C(\O)c3ccc(Br)cc3)C(=O)C(=O)N2CCCn2ccnc2)c1 (centres undefined),-4.36% (inactive)
4,O=C(Nc1cccc2ccccc12)c1nc2c(nnn2Cc2ccc(F)cc2)c(=O)[nH]1,-2.87% (inactive)
5,Oc1ccc2ccccc2c1/C=N/Nc1nccnc1Cl,-25.8% (inactive)
6,CC(=O)NCCCc1ccc(-c2csc(N)n2)cc1,56.7% (active)
7,CCOC(=O)C1=C(C)NC2=C(C(=O)CC(C)(C)C2)C1c1cccs1 (centres undefined),7.66% (inactive)
8,COc1cc(-c2cnn3c(N4CCOCC4)ccnc23)cc(OC)c1OC,76.6% (active)
9,C=CCN(C)C(=O)c1c(C)nc2ccccn12,-6.06% (inactive)
10,NC(=O)c1ccc(-c2nccc(NC3CCN(Cc4ccccc4)CC3)n2)cc1,-1.25% (inactive)
11,N#Cc1c(NC(=O)CSc2ccc([N+](=O)[O-])cn2)sc2c1CCCC2,-0.26% (inactive)
12,CCOC(=O)COc1ccc2cc(-c3nc4ccccc4s3)c(=O)oc2c1,-4.53% (inactive)
13,CCN1CCN(c2ncc(C(=O)Nc3ccc(OC)c(Cl)c3)c3ccccc23)CC1,-15.1% (inactive)
14,Cc1cc(CNC(=O)c2cc(COc3ccc4ncccc4c3)on2)nn1C,12.1% (inactive)
15,O=C(c1ccccc1Cl)N1CCCCC1,2.65% (inactive)
16,O=C(NCCCO)/C(=C/c1ccc([N+](=O)[O-])cc1)NC(=O)c1ccco1,1.95% (inactive)
17,COc1ccccc1NC1=NC(c2ccc(Cl)cc2)N=C(N)N1 (centres undefined),40.4% (active)
18,CCOCCCn1c(SCc2cc(=O)n3ccccc3n2)nc2ccccc2c1=O,0.02% (inactive)
19,COCCNC(=O)c1ccc2c(c1)ncn2-c1ccc(C)c(Cl)c1,-17.5% (inactive)
20,CCOC(=O)Nc1c(C(=O)OC)[nH]c2ccc(C)cc12,-2.73% (inactive)

row,Structure (SMILES),inhibition
1,Oc1ccc(O)c(/C=N/Nc2nnc3c(n2)[nH]c2ccccc23)c1,49% (active)
2,O=C(Nc1ccc2c(c1)CN(C1CCOCC1)CC2)c1ccc(C(F)(F)F)cc1,17.5% (inactive)
3,CN(C)CCNc1ccnc2c(-c3cccc(O)c3)cnn12,2.13% (inactive)
4,Cn1ncc2c(Nc3cccc4ccccc34)ncnc21,-0.77% (inactive)
5,COC(=O)c1sc(NC(=O)C2CCCCC2)c(C#N)c1C,1.29% (inactive)
6,COc1ccc(OC)c(C(=O)COc2ccc(Br)cc2C#N)c1,52.8% (active)
7,CC(C)n1cnc2c(NCc3nc4ccccc4[nH]3)nc(Cl)nc21,61.8% (active)
8,COc1ccc(CCNc2nc(-c3c(C)noc3C)nc3c2ncn3Cc2ccc(C(F)(F)F)cc2)cc1,40.4% (active)
9,CCCn1c(SCC(=O)N2CCc3ccccc32)nnc1-c1ccncc1,-1.7% (inactive)
10,O=C(CC(=O)N1CCc2ccccc21)C(=O)CC(=O)N1CCc2ccccc21,8.39% (inactive)
11,CCCC1(C2CCN(C(=O)c3ccc(F)c(F)c3)CC2)NC(=O)N(CC2CCCO2)C1=O (centres undefined),-9.71% (inactive)
12,COc1ccc(Cl)cc1C1=N/C(=C\c2coc3ccccc3c2=O)C(=O)O1,1.35% (inactive)
13,Cc1nonc1CN(C)C(=O)c1cc(COc2cccc(C(F)(F)F)c2)on1,-10.6% (inactive)
14,COc1ccc(CNS(=O)(=O)c2ccc(Oc3ccc(S(=O)(=O)NCc4ccc(OC)cc4)cc3)cc2)cc1,55.4% (active)
15,O=C(O)CCCCCN1C(=O)/C(=C\c2cccs2)SC1=S,28.4% (inactive)
16,CCOC(=O)c1ccc2c(c1)C(=O)N(c1ccc3ccccc3c1)C2=O,-2.85% (inactive)
17,Nc1ccc(Sc2ccccc2[N+](=O)[O-])cc1,-0.16% (inactive)
18,COc1ccccc1N1C(=O)C2C(C(C)=O)=NN(c3cccc(Cl)c3)C2C1=O (centres undefined),2.39% (inactive)
19,COC(=O)c1cnc(N(C)C2CCCCC2)c2ccccc12,6.67% (inactive)
20,O=c1c(C=Nc2ccc(Cl)cc2)c(Nc2ccccc2)nc2ccccn12,-17.1% (inactive)

row,Structure (SMILES),inhibition
1,O=C(Cc1cccc(Cl)c1)NCC1CCC2(CCN(C(=O)C3CC3)CC2)O1 (centres undefined),-0.11% (inactive)
2,C=CCOC(=O)c1sc(N2C(=O)C(=O)/C(=C(/O)c3ccccc3)C2c2ccc(C)cc2)nc1C (centres undefined),7.19% (inactive)
3,CCN(CC)c1ccc2cc(-c3nc4ccccc4[nH]3)c(=N)oc2c1,76.8% (active)
4,COc1cc2c(cc1/C=C1/NC(=O)N(Cc3ccccc3Cl)C1=O)OCO2,-0.77% (inactive)
5,O=C(Nc1nc(-c2ccc(F)cc2)cs1)c1cc([N+](=O)[O-])ccc1Cl,42% (active)
6,CCOc1ccccc1NS(=O)(=O)c1ccc2c(c1)NC(=O)C(C)C(=O)N2 (centres undefined),-5.49% (inactive)
7,O=C(CN(c1cc(C(F)(F)F)ccc1Cl)S(=O)(=O)c1ccccc1)NCc1ccncc1,3.78% (inactive)
8,CCc1ccc2c(c1)NC(=O)C2(CC)c1ccc2c(c1)OCO2 (centres undefined),-7.41% (inactive)
9,CCOc1ccc(C2C(C#N)=C(N)N(c3cccc([N+](=O)[O-])c3)C3=C2C(=O)CC(C)(C)C3)cc1 (centres undefined),-5.19% (inactive)
10,CCCOc1ccc(/C=N/NC(=O)OC)c(O)c1,-15.8% (inactive)
11,Cc1cccc(C(=O)Oc2ccc(/C=C3/SC(=Nc4ccccc4Cl)NC3=O)cc2)c1,0.81% (inactive)
12,CN(C)CCNc1ccnc2c(-c3ccsc3)cnn12,-57.5% (inactive)
13,O=C(c1cc(COc2ccc3ncccc3c2)on1)N1C[C@@H]2CCC[C@H]1C2,32.6% (active)
14,Cc1ccc(/C=C2\SC(=S)N(c3cccc(O)c3)C2=O)o1,-1.97% (inactive)
15,O=c1cnn(C2OC(CO)C(O)C2O)c(=O)[nH]1 (centres undefined),74.7% (active)
16,CC(=O)N1CCC(N(C(=O)C2CC2)c2ccc3c(c2)CCN3C(C)=O)CC1,46.4% (active)
17,O=C1CC(=O)Nc2cc(S(=O)(=O)N3CCCc4ccccc43)ccc2N1,5.24% (inactive)
18,CC(=O)Nc1nc(C)c(-c2csc(Nc3ccc(C)cc3)n2)s1,1.48% (inactive)
19,CCn1cc(C(=O)OCc2c(F)cccc2Cl)c(=O)c2ccc(C)nc21,-3.49% (inactive)
